The panel holds about 83,000 compounds, 20% with a hit somewhere; the sample as a whole holds those more often.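 In brief: 96-well plates, 48 h treatment, single concentration, percent growth endpoint.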 A number with no mark means an inactive call. Calls of active or inactive are those of the source. How the source made its calls: active means growth percent below 10; inactive means the rest.
Assays:
Test in all cases: NCI-60 one-dose screen, 48 h (100 = growth as untreated, 0 = no growth, -100 = all killed)
Conditions in all cases: 10 µM unless noted
HCT-15 colon = tested on: HCT-15 colon
HT29 colon = tested on: HT29 colon
SNB-19 CNS = tested on: SNB-19 CNS
U251 CNS = tested on: U251 CNS
PC-3 prostate = tested on: PC-3 prostate
SK-MEL-5 melanoma = tested on: SK-MEL-5 melanoma
LOX IMVI melanoma = tested on: LOX IMVI melanoma
SK-MEL-28 melanoma = tested on: SK-MEL-28 melanoma
UACC-62 melanoma = tested on: UACC-62 melanoma

Row | SMILES | growth (HCT-15 colon) | growth (HT29 colon) | growth (SNB-19 CNS) | growth (U251 CNS) | growth (PC-3 prostate) | growth (SK-MEL-5 melanoma) | growth (LOX IMVI melanoma) | growth (SK-MEL-28 melanoma) | growth (UACC-62 melanoma)
1 | Brc1cccc(-c2nc(-c3ccc4c(c3)OCCO4)co2)c1 | 34.5% [25 µM] | 17.1% [25 µM] | 63.1% [25 µM] | 43.3% [25 µM] | 74% [25 µM] | 57.6% [25 µM] | 45.4% [25 µM] | 72.9% [25 µM] | –
2 | O=[N+]([O-])c1cccc(-c2nc3sccn3c2-c2ccnc(NCCCNS(=O)(=O)c3ccc(F)cc3)n2)c1 | -3.76% (active) | 18.4% | 29.3% | 26.8% | -3.27% (active) | – | -21.3% (active) | -1.76% (active) | -45% (active)
3 | CCCCCCCCCCCCCCCCCCNC(=O)[C@H]1CSC(c2ccc(F)c(OC)c2)N1 (some centres not stated) | 6.47% (active) | -84.5% (active) | -40.2% (active) | -96.6% (active) | 34.1% | – | 14.1% | -93.3% (active) | -97.2% (active)
4 | Cc1cc(N/N=C/c2nc(-c3ccc(Cl)cc3)oc2C)c2cc(Br)ccc2n1 | -20.3% (active) | -45.8% (active) | 41.6% | -33.3% (active) | 80.2% | – | -43.4% (active) | 17.5% | 58.2%
5 | O=C(Nc1nc(-c2ccccc2)cc(-c2ccc(Cl)cc2)n1)c1ccncc1 | 104% | 96.8% | 90.3% | 93% | 91.4% | 102% | 91.7% | 115% | 86.9%
6 | O=C(O)c1cn(C2CC2)c2cc(N3CCN(Cc4nc5c(cnn5-c5ccc([N+](=O)[O-])cc5)c(=O)[nH]4)CC3)c(F)cc2c1=O | 102% | 102% | 106% | 106% | 93.9% | 99% | 101% | 106% | 86.6%
7 | COc1ccc(S(=O)(=O)NCCNc2nccc(-c3c(-c4cccc([N+](=O)[O-])c4)nc4sccn34)n2)cc1 | 77.5% | 74.8% | 91.6% | 91.1% | 64.6% | – | 88.6% | 107% | 84%
8 | Cc1ccc(-c2nc(/C=N/Nc3cc(C)nc4ccc(Cl)cc34)c(C)o2)cc1 | -67.5% (active) | -77.9% (active) | -44.7% (active) | -94.8% (active) | 33.7% | 49.6% | -80.3% (active) | -68.8% (active) | 31.7%
9 | Nc1ccc2c(c1)C(=O)NC2=O | 98.5% | 90.7% | 93.5% | 96% | 121% | 105% | 97.8% | 99.8% | 89.7%
10 | O=C(CN1CCN(c2cc3c(cc2F)c(=O)c(C(=O)O)cn3C2CC2)CC1)Nc1cc(=O)[nH]c(=O)[nH]1 | 96.1% | 102% | 97.4% | 106% | – | 98.9% | 101% | 101% | 96%
11 | CC(=O)O[C@H]1CC[C@]2(C)[C@H]3CC[C@@H]4[C@H]5[C@H](C(C)C)CC[C@]5(C(=O)OCC(CO)(CO)N=C(N)N)CC[C@@]4(C)[C@]3(C)CC[C@H]2C1(C)C | 10.4% | -69% (active) | 58.5% | -96.4% (active) | 41.2% | 81.2% | -48.8% (active) | 84.9% | 86.8%
12 | CCN(CC)CC#CCOC(=O)[C@]1(C)CCC[C@@]2(C)[C@H]1CC(C=O)=C1C=C(C(C)C)CC[C@@H]12 | 40.9% | 9.02% (active) | 77.1% | 57.2% | 45.4% | – | 73.2% | 87.4% | 68.9%
13 | COc1cc(C2CC(=O)c3c(C)nn(-c4nc5ccccc5[nH]4)c3C2)cc(OC)c1OC (configuration not stated) | 87% | 74.2% | 71.8% | 30% | 72.2% | 87.1% | – | 86.5% | 90.8%
14 | CCCCCCNC(=O)Oc1ccc(/C(=C(\C)c2ccccc2)c2ccc(OCCN(CC)CC)cc2)cc1 | 4.48% (active) | -16.1% (active) | 63.6% | 38.2% | 45.4% | 41.9% | 67.8% | 61.1% | 18.4%
15 | CC(C)[C@@H]1CC[C@]2(C(=O)NCCCCN=C(N)N)CC[C@]3(C)[C@H](CC[C@@H]4[C@@]5(C)CCC(=O)C(C)(C)[C@@H]5CC[C@]43C)[C@@H]12 | 96.4% | 40.2% | 41.9% | 30.8% | 46.6% | 20.4% | 69.9% | 15.6% | 48.2%
16 | CN1CCN(Cc2ccc(NC(=O)c3cncc(C#Cc4cnc(N)c5cccnc45)c3)cc2C(F)(F)F)CC1 | 22.9% | 7.8% (active) | 39.8% | 33.9% | 29.3% | -23.6% (active) | -76.6% (active) | -2.55% (active) | -47.6% (active)
17 | O=C1CCc2c(sc3[nH]c(=S)n(Cc4ccccc4)c(=O)c23)C1 | 7.5% (active) | 79.6% | 11.8% | 8.09% (active) | 13.9% | – | 11.7% | 25% | 8.72% (active)
18 | O=C(Nc1ccc(Oc2ccc(F)cc2)c(Cl)c1)c1cccnc1 | 84.3% | 88.5% | 93.2% | 89% | 90.7% | 79.5% | 91.2% | 103% | 81.3%
19 | CCOC(=O)c1cnc2ccc(Br)cc2c1Nc1cccc(S(=O)(=O)NC)c1 | 80.5% | 101% | 100% | 109% | 102% | 96.6% | 93.6% | 122% | 96.9%
20 | Cn1c(=O)c2[nH]c(C(O)C(O)C(O)C(O)CO)nc2n(C)c1=O (configuration not stated) | 106% | 99.6% | 97.3% | 100% | 93.2% | 104% | 102% | 100% | 99.7%
21 | COc1ccc(-c2cn3c(ccc4ccccc43)n2)cc1 | 92.4% | 108% | 99.3% | 105% | 89.2% | 78% | 95.1% | 117% | 85.3%
22 | CCN(CC)CCCC(C)Nc1ccnc2c(OC)cccc12 (configuration not stated) | 120% | 107% | 113% | 102% | 104% | 111% | 107% | 119% | –
23 | C=C(C[n+]1ccccc1)[C@@H]1CC[C@]2(C(=O)OC)CC[C@]3(C)[C@H](CC[C@@H]4[C@@]5(C)CC[C@H](O)C(C)(C)[C@@H]5CC[C@]43C)[C@@H]12 | 106% | 94.5% | 106% | 99% | -77.4% (active) | 96.5% | 92% | 108% | 91.5%
24 | C/C(=C(/c1ccc(O)cc1)c1ccc(Cl)cc1)c1ccccc1 | -81.9% (active) | -66.6% (active) | -86.2% (active) | -94.6% (active) | -74.6% (active) | -98.9% (active) | -95.7% (active) | -96.3% (active) | -94.5% (active)
25 | COc1ccc(-c2nn(-c3ccccc3)cc2/C=C/C(=O)OCc2cn(-c3ccc(F)c(Cl)c3)nn2)cc1 | 88.5% | 103% | 85% | 101% | 60.5% | 83.3% | 78.9% | 115% | –
26 | Cc1ccc2cnc(N)c(C#Cc3cncc(C(=O)Nc4ccc(CN5CCN(C)CC5)c(C(F)(F)F)c4)c3)c2c1 | -91.9% (active) | -69.9% (active) | -99.1% (active) | -89.5% (active) | -71% (active) | – | -92.4% (active) | -90.8% (active) | –
27 | COc1ccc(S(=O)(=O)NCCCNc2nccc(-c3c(-c4cccc(N)c4)nc4sccn34)n2)cc1 | 89.2% | 59.7% | 110% | 106% | 81.4% | – | 96.4% | 93.1% | 53%
28 | C(=N\Nc1ccccn1)/c1ccccn1 | 42.7% | 19% | 40.4% | 13.4% | 63.5% | -4.55% (active) | -11.6% (active) | 34.8% | 2.66% (active)
29 | Cc1nc2sc(C(=O)Nc3cccc4c3OCCO4)c(N)c2cc1C(C)O (configuration not stated) | 21.4% | 3.68% (active) | 34.3% | 28.7% | 32.6% | 29.7% | 33% | 66.6% | 22%
